G9a block: qHTS Assay for Inhibitors of Histone Lysine Methyltransferase G9a. AID 504332, 2011. Histone-lysine N-methyltransferase EHMT2 (Homo sapiens), Q96KQ7. G9a H3K9 monomethylation, AlphaScreen, 2 h. actives 8.8% (n = 350,000). Potency, µM (top dose mostly 102 µM), for inactives: at the top dose activity, negative = inhibition, usual class: inhibitors; note: potency is the fitted concentration of half-maximal effect; % is set by controls: 0 for no effect and ±100 for the full control effect; nearly all actives have a fitted effect of over 75% in size
Target sequence (Q96KQ7 913-1193 limits assumed): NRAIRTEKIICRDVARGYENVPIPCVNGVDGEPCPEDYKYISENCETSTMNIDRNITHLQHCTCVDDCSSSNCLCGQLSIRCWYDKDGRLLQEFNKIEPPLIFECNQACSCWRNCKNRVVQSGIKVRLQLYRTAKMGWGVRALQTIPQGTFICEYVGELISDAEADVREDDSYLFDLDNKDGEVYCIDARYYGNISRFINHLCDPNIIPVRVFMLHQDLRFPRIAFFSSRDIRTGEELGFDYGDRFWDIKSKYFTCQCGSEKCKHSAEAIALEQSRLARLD
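AlphaScreen detection with an anti-monomethyl H3K9 antibody quantified product after a 2 h room-temperature reaction containing 500 nM biotinylated H3K9 peptide, 20 µM SAM and 20 nM enzyme, which had been preincubated 15 min with compound.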
HP1b binding inh: HTS for Inhibitors of HP1-beta Chromodomain Interactions with Methylated Histone Tails; actives 0.56% (n = 390,000); Potency, µM (series often up to 114 µM), inactives show at the highest dose activity change, negative = inhibition, most hits filed as inhibitors; Chromobox protein homolog 1 (Homo sapiens), P83916; AlphaScreen HP1-beta / biotin-H3K9me3 peptide binding; note: potency is the fitted concentration of half-maximal effect; nearly all actives have a fitted effect of over 70% in size
Target sequence (P83916 whole entry, looked up): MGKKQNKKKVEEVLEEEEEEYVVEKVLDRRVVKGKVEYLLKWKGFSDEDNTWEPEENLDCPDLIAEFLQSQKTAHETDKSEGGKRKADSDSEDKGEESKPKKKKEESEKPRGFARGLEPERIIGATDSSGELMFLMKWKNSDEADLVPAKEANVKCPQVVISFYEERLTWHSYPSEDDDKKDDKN
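AlphaScreen: HP1-beta (50 nM) preformed 30 min with biotin-H3(1-18)K9me3 peptide (50 nM) in PBS pH 7.4, 0.01% Tween-20. Compound added for 30 min at RT, then streptavidin donor/nickel chelate acceptor beads (10 ug/mL) for 30 min.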
JMJD2A Tudor: qHTS Assay for Inhibitors of JMJD2A-Tudor Domain | AlphaScreen JMJD2A-Tudor / H3K4me3 peptide binding | Potency, µM (top dose mostly 114 µM), without a hit: at the top dose activity change, negative = inhibition, actives largely listed as inhibitors | actives 4.4% (n = 390,000) | AID 504339, 2011; note: potency is the fitted concentration of half-maximal effect; % is set by controls: 0 for no effect and ±100 for the full control effect; nearly all actives have a fitted effect of over 50% in size
Six1-Eya2 blk: qHTS Assay for Inhibitors of the Six1/Eya2 Interaction | AlphaScreen GST-Six1/His-Eya2 binding, biochemical; hits give low values | activity change, % (concentration not given with the values) | actives 0.56% (n = 360,000); in the data active = activity change below about -65%; inconclusive = mostly about -30% to -63%; note: % is set by controls: 0 for no effect and ±100 for the full control effect
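Homogeneous AlphaScreen proximity assay pairing GST-Six1 with His-tagged Eya2 (added as 5X mix: 250 nM and 500 nM) in 50 mM Tris pH 8.0, 300 mM NaCl, 1 mM TCEP. Glutathione donor and nickel acceptor beads; 1 h, 37 °C, dark.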
BAZ2B block: qHTS Assay for Inhibitors of BAZ2B; Bromodomain adjacent to zinc finger domain protein 2B (Homo sapiens), Q9UIF8; AlphaScreen BAZ2B-H3K14Ac peptide displacement; Potency, µM (top dose mostly 114 µM), for inactives: at the highest dose activity change, negative = inhibition, hits mostly inhibitors; actives 4.4% (n = 360,000); note: potency is the fitted concentration of half-maximal effect; % is set by controls: 0 for no effect and ±100 for the full control effect; nearly all actives have a fitted effect of over 60% in size
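In this displacement format the biotinylated H3(5-23) peptide acetylated at Lys14 serves as ligand at 50 nM, with BAZ2B at 50 nM in PBS pH 7.4 containing 0.01% Tween-20. Donor and acceptor beads are 10 ug/mL final.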
CtBP-E1A blk: qHTS Assay for Inhibitors of the CtBP/E1A Interaction | actives 0.49% (n = 340,000) | AlphaScreen GST-E1A/His-CtBP binding, 1536-well; hits give low values | activity change, % (no concentration beside the values) | AID 651724, 2012 | CtBP / adenovirus E1A interaction (AlphaScreen); in the data active = activity change below about -65%; inconclusive = mostly about -30% to -63%; note: % is set by controls: 0 for no effect and ±100 for the full control effect
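Homogeneous bead-based format: GST-tagged E1A captured on glutathione donor beads, His-tagged CtBP on nickel acceptor beads; compounds precede bead addition by 2 h at 37 °C.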
* marks the source's active call; other numbers are inactive results; ! = a repeat was not active; [ ] = another dose, or the depositor's remark. Most compounds without a hit are left out; they make up all but 10% or so of the library. Unless noted, calls come from the whole dose curve; as a rule, active = well fitted inhibition curve with a large enough effect; inconclusive = small, poorly fitted or top-dose-only effect; inactive = no such curve, though single readings can be large or run the other way.

`O=C1CCN=C(Nc2ccc(F)cc2)N1Cc1ccccc1` gave G9a block 40µM*, HP1b binding inh 35%, JMJD2A Tudor -19%[57.1 µM], Six1-Eya2 blk 5, BAZ2B block inconclusive and CtBP-E1A blk 5.
For COc1ccccc1C(=O)NNC(=S)NC(=O)c1ccco1 the results were G9a block 28µM*, HP1b binding inh 24%, JMJD2A Tudor -29%, Six1-Eya2 blk -4, BAZ2B block 7% and CtBP-E1A blk -11.
`Cc1cccc(C(=O)NNC(=O)C2CC2)c1` gave G9a block 19%, HP1b binding inh 31%, JMJD2A Tudor 4%, Six1-Eya2 blk 1, BAZ2B block -7% and CtBP-E1A blk 10.
COCCNc1nnc(SCC(=O)Nc2cc(-c3ccccc3)nn2-c2ccccc2)s1 was read as G9a block 79µM*, HP1b binding inh 15%, JMJD2A Tudor -36%, Six1-Eya2 blk 2, BAZ2B block -38% and CtBP-E1A blk -1.
`O=C(C1CCCN(Cc2ccccc2F)C1)N1CCCC1` (configuration not stated) gave G9a block 40µM*, HP1b binding inh inconclusive, JMJD2A Tudor 28µM*, Six1-Eya2 blk 22 and BAZ2B block 56µM*.
`O=C(c1ccc2ccccc2c1)N1CCN(c2ccc([N+](=O)[O-])c(N3CCOCC3)c2)CC1` gave G9a block inconclusive, HP1b binding inh inconclusive, JMJD2A Tudor inconclusive, Six1-Eya2 blk -24, BAZ2B block inconclusive and CtBP-E1A blk -12.
O=[S+]([O-])(c1c(F)cccc1F)N1CCN([S+](=O)([O-])c2cccc3nonc23)CC1 was read as JMJD2A Tudor -14%.
`Cn1c2c(c(=O)n(C)c1=O)C(c1ccccc1F)C(C#N)=C(N)O2` (configuration not stated) gave G9a block 16µM*, HP1b binding inh 54%, JMJD2A Tudor -13%, Six1-Eya2 blk 5, BAZ2B block -6% and CtBP-E1A blk -6.
Screening Cc1cccc(-c2nsc(SCC(=O)Nc3ccc4c(c3)OCO4)n2)c1 returned G9a block -77%, HP1b binding inh 16%, JMJD2A Tudor -11%, Six1-Eya2 blk -8, BAZ2B block 1% and CtBP-E1A blk -7.
Cc1ccc(CCNC(=O)c2ccc(CSc3nc4ccncc4n3Cc3ccc(F)cc3)cc2)cc1 was read as G9a block 12%[59 µM], HP1b binding inh 69%, JMJD2A Tudor -16% and BAZ2B block 20%.
For Cc1ccc(C(=O)NCCn2cc(SCC(=O)Nc3nnc(C)s3)c3ccccc32)cc1 the results were G9a block 50µM*, HP1b binding inh 36%, JMJD2A Tudor -22%, Six1-Eya2 blk 1, BAZ2B block -6% and CtBP-E1A blk -4.
For COc1cc2oc(=O)cc(-c3ccc(-c4sccc4C=O)cc3)c2c(OC)c1OC the results were G9a block 14%[59 µM].
CCOCCOC(=O)C1=C(C)Nc2ccc(C)cc2S1 was read as G9a block 16µM*, HP1b binding inh -43%, JMJD2A Tudor 14µM*, Six1-Eya2 blk -17, BAZ2B block inconclusive and CtBP-E1A blk -13.
For Cc1cc(C)c(NC(=O)CN(C)CC(=O)Nc2cccc(S(=O)(=O)N(C)c3ccccc3)c2)c(C)c1 the results were HP1b binding inh inconclusive, JMJD2A Tudor 7.1µM*, Six1-Eya2 blk 2 and CtBP-E1A blk -5.
For Nc1nonc1-n1nnc(C(=O)N/N=C/c2c(Cl)cccc2Cl)c1CN1CCOCC1 the results were G9a block -9%, HP1b binding inh 20%, JMJD2A Tudor -2%, Six1-Eya2 blk -11, BAZ2B block 5% and CtBP-E1A blk -1.
O=C(CN(Cc1cccs1)C(=O)CSc1nnc(COc2ccccc2)o1)NC1CCCC1 was read as G9a block -2%[59 µM], HP1b binding inh 32%, JMJD2A Tudor -12%, Six1-Eya2 blk 3, BAZ2B block -8% and CtBP-E1A blk 12.
`COC(=O)CN1C(=O)CSc2ccc(S(=O)(=O)Nc3cccc(C)c3C)cc21` gave G9a block -29%[59 µM], HP1b binding inh 17%, JMJD2A Tudor -14% and BAZ2B block -14%.
`CN(C)CCN=Cc1c(O)n(Cc2ccccc2)c(=O)c2ccccc12` gave G9a block 56µM*, HP1b binding inh -6%, JMJD2A Tudor -22%, Six1-Eya2 blk -5, BAZ2B block -32% and CtBP-E1A blk -10.
Screening Fc1ccccc1-c1nc(N2CCN(c3cccc(Cl)c3)CC2)c2ccccc2n1 returned G9a block 5%[59 µM], HP1b binding inh 43%, JMJD2A Tudor 6% and BAZ2B block 3%.
Cc1ccc2[nH]c(C(=O)N/N=C/c3ccccc3O)c(C)c2c1 was read as G9a block 14%, HP1b binding inh 26%, JMJD2A Tudor -21%, Six1-Eya2 blk 2 and BAZ2B block -10%.
For O=C(CCC(=O)Nc1ccccc1)N/N=C/c1ccco1 the results were G9a block 19%[59 µM], HP1b binding inh 12%, JMJD2A Tudor -11%, Six1-Eya2 blk 1, BAZ2B block 8% and CtBP-E1A blk 1.
O=C(CSc1nnc(COc2ccccc2)o1)NCCc1ccccc1 was read as G9a block -4%[59 µM], HP1b binding inh inconclusive, JMJD2A Tudor 3.2µM*, Six1-Eya2 blk 12, BAZ2B block 6% and CtBP-E1A blk 0.
`Cc1cccc(C)c1NC(=O)COC(=O)C1CC(=O)N(Cc2ccccc2)C1` (configuration not stated) gave G9a block -36%, HP1b binding inh 18%, JMJD2A Tudor -4%, Six1-Eya2 blk -1, BAZ2B block inconclusive and CtBP-E1A blk 1.
For CCN1C(=NCc2ccco2)N[C@@H](c2cccc(F)c2)C(C(=O)OC)=C1C the results were G9a block 40µM*!, HP1b binding inh 47%, JMJD2A Tudor inconclusive, Six1-Eya2 blk 4, BAZ2B block -39% and CtBP-E1A blk 25.
For CCOC(=O)N1CCN(S(=O)(=O)c2ccc(C(=O)N(CCN(CC)CC)c3nc4ccc(C)cc4s3)cc2)CC1 the results were G9a block 50µM*, HP1b binding inh -18%, JMJD2A Tudor inconclusive, Six1-Eya2 blk -7, BAZ2B block inconclusive and CtBP-E1A blk -5.
`O=C1/C(=C/c2ccccc2)SC(=S)N1C1CCS(=O)(=O)C1` (configuration not stated) gave G9a block inconclusive, HP1b binding inh 11%, JMJD2A Tudor 6%, Six1-Eya2 blk 7, BAZ2B block -18% and CtBP-E1A blk 3.
Screening NC(=O)C1(N2CCCCC2)CCN(C(=O)c2cc(COc3c(F)cccc3F)on2)CC1 returned Six1-Eya2 blk 5 and CtBP-E1A blk 2.

Compound activity (PubChem BioAssay)
